This assay has as its target Splicing factor 3B subunit 1 (UniProt O75533). Kind of assay: cross-link between two proteins; cross-linking mass spectrometry.
Sequence of UniProt O75533 (O75533 whole entry): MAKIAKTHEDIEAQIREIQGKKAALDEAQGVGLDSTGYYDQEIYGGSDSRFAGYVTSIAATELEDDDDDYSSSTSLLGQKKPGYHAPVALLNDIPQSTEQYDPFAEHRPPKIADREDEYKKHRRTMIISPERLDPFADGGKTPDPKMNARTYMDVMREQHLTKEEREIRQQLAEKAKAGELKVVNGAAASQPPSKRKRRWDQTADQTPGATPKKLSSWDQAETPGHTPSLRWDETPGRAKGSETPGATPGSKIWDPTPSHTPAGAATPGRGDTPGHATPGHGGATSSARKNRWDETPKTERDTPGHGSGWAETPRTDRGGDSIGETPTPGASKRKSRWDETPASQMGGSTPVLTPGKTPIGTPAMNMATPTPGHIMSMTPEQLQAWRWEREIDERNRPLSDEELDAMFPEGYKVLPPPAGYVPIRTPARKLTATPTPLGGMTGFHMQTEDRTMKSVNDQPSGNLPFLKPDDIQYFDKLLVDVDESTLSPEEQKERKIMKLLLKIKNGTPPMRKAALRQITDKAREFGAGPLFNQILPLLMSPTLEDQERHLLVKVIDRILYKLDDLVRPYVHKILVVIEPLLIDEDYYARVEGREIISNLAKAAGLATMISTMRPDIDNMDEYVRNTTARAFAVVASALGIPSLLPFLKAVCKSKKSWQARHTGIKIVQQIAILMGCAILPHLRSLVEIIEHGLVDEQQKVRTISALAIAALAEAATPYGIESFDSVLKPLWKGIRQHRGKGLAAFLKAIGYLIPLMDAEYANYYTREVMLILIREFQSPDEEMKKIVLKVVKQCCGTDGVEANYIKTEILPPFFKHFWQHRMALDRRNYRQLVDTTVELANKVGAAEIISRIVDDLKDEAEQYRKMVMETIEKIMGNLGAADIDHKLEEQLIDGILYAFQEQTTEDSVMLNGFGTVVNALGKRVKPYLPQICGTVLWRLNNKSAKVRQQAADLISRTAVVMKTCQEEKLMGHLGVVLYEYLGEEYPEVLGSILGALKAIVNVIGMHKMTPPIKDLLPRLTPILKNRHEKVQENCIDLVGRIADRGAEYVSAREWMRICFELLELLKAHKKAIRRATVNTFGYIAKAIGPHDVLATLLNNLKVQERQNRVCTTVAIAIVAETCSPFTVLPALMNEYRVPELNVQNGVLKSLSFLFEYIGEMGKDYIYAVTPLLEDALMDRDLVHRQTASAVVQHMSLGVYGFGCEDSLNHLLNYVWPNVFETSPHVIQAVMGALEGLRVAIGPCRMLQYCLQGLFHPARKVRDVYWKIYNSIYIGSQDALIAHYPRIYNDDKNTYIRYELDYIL

“17S U2 SnRNP complex component HTATSF1, O43719”: the “listed as a hit” value is listed as “yes”.

Source of the values: paper doi:10.1101/2025.08.08.669391.
